Legend:
Assay in all cases: log2 ratio of Biotin-Ahx-Ub-VS probe labelling (fragment/DMSO); higher = less target engagement (more negative = stronger competition), active = hit call of the paper (q ≤ 0.05, log2 ratio ≤ -1)
Conditions in all cases: compound concentration: 200 uM; treatment time: 3 h
[1] = molecular target: T1, USP42 (UniProt Q9H9J4)
T1 sequence (whole entry): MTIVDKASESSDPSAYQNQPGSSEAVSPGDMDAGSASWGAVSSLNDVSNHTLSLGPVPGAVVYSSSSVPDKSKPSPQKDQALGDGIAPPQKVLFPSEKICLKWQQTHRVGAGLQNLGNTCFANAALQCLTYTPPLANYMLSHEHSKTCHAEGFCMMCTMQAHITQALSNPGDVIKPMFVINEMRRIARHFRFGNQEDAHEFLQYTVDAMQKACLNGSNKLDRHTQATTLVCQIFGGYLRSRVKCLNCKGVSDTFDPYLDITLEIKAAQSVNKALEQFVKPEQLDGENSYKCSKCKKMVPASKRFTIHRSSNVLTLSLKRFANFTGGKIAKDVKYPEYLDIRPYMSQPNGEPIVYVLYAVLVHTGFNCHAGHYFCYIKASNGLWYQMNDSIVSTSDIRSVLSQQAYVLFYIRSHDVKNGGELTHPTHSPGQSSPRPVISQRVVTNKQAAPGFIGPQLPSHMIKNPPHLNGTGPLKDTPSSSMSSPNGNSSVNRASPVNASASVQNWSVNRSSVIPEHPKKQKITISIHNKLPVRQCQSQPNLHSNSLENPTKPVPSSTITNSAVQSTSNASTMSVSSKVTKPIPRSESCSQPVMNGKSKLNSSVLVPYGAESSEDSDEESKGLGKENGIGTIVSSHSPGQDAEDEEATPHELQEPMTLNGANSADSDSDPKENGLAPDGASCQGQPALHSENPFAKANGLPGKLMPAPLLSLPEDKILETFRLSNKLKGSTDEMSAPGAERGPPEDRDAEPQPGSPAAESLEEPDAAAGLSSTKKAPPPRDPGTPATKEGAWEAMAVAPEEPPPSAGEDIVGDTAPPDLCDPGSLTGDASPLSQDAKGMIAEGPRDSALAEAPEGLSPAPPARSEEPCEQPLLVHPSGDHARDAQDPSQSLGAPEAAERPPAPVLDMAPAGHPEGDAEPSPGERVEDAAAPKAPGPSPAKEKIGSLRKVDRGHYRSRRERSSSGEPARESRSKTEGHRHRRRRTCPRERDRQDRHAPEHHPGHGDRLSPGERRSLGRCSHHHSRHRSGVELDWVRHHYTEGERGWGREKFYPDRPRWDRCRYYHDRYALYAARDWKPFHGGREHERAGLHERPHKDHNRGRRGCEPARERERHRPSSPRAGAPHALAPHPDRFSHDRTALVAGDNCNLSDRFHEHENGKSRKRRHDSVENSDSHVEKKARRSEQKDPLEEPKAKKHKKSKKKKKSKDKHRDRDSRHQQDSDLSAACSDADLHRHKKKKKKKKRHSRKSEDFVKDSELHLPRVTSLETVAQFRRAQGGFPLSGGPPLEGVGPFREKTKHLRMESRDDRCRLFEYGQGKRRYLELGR
Procedure, shortened: (§1)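 Triplicate samples of HEK293T lysate, 495 µg each, received fragment at 200 µM or vehicle for 3 h, followed by Biotin-Ahx-Ub-VS (0.5 µM final) for 1 h. After NeutrAvidin enrichment of labelled DUBs and LysC/trypsin digestion, peptides were run by diaPASEF LC-MS/MS. The values are average log2 fragment/vehicle ratios from global-median-normalised Spectronaut label-free quantities, tested by unpaired t-test on proteins having ≥2 unique peptides.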

[2] = molecular target: USP46 (UniProt P62068)
Procedure, shortened: as §1

[3] = molecular target: T2, USP47 (UniProt Q96K76)
T2 sequence (whole entry): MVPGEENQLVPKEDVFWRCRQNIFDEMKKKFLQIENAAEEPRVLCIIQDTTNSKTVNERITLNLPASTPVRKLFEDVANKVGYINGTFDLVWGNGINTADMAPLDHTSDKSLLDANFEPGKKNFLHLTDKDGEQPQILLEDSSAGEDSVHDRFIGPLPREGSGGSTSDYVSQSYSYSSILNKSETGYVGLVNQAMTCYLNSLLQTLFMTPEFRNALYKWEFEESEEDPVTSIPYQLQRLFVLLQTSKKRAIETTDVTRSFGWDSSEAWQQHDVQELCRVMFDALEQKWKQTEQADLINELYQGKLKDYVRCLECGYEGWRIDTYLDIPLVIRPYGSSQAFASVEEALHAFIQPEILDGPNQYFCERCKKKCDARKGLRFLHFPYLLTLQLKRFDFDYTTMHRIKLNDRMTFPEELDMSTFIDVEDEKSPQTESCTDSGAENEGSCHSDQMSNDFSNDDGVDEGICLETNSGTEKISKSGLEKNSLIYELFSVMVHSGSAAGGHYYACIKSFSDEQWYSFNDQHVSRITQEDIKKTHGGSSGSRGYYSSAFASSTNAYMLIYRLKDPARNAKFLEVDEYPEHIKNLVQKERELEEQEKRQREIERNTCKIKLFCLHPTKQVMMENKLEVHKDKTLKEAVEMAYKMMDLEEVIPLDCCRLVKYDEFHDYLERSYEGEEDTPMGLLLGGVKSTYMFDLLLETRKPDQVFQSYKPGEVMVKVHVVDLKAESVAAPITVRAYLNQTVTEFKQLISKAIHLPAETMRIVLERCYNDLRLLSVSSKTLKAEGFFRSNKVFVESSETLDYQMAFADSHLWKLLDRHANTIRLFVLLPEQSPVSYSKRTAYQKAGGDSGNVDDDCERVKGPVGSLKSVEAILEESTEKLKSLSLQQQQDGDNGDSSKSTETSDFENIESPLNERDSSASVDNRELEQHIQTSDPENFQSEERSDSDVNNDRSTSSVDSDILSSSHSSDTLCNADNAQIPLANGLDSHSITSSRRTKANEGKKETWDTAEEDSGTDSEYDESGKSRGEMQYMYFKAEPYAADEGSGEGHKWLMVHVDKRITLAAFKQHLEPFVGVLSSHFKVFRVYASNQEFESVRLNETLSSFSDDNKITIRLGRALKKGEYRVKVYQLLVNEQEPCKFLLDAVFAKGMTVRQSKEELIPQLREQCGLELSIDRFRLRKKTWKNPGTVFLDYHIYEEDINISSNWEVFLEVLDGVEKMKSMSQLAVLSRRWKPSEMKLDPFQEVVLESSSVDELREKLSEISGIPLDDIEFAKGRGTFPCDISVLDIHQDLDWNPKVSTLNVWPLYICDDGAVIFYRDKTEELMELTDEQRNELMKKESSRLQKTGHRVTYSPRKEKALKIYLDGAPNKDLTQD
Procedure, shortened: as §1

[4] = molecular target: T3, USP48 (UniProt Q86UV5)
T3 sequence (whole entry): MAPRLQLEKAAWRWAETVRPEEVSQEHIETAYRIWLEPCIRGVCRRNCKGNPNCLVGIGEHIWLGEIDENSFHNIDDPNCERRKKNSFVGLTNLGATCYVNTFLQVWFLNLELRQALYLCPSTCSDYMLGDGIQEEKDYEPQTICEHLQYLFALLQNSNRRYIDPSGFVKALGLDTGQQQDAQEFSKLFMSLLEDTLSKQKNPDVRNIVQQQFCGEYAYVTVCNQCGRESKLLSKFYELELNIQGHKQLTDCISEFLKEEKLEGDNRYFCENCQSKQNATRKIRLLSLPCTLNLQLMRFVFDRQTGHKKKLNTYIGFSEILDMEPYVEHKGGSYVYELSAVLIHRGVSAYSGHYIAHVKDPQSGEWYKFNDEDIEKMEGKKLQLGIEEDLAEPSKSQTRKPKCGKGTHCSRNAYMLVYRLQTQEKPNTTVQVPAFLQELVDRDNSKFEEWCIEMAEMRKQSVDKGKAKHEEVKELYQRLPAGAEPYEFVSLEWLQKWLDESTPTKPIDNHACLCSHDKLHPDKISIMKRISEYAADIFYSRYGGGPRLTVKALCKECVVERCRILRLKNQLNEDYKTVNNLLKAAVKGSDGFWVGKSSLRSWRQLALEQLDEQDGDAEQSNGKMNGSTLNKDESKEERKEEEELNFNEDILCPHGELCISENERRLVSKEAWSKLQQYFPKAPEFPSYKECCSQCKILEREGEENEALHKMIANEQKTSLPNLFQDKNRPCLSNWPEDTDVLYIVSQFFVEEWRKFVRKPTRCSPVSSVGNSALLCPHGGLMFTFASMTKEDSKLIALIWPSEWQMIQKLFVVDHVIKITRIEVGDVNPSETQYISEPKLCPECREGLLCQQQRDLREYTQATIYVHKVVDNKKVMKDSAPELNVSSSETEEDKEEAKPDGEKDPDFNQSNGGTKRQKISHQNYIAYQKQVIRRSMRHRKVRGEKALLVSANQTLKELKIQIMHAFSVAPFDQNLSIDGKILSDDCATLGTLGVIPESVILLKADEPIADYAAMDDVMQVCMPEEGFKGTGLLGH
Procedure, shortened: as §1

[5] = molecular target: T4, USP5 (UniProt P45974)
T4 sequence (whole entry): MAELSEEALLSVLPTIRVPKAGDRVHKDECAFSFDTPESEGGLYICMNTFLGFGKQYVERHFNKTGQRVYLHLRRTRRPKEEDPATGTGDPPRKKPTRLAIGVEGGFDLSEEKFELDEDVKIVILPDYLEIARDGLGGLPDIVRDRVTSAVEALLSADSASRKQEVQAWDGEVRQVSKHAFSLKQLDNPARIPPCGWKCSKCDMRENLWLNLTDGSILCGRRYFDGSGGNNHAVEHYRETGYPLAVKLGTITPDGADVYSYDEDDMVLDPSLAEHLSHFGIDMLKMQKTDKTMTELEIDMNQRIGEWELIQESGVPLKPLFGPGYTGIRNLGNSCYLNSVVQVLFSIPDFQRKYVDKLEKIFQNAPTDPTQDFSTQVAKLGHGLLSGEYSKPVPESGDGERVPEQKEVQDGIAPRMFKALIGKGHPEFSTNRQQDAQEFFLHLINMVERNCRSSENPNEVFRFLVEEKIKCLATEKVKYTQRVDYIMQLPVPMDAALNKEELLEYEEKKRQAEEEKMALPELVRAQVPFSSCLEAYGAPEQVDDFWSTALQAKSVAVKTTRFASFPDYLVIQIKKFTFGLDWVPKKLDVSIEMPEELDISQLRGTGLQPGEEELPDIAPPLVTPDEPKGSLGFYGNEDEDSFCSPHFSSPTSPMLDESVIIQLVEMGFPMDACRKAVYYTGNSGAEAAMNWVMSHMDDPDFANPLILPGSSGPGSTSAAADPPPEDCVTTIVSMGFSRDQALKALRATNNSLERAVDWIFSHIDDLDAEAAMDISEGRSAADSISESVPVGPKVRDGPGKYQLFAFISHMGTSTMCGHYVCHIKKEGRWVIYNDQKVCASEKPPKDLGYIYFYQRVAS
Procedure, shortened: as §1

[6] = molecular target: USP54 (UniProt Q70EL1)
Procedure, shortened: as §1

[7] = molecular target: USP7 (UniProt Q93009)
Procedure, shortened: as §1

[8] = molecular target: T5, USP8 (UniProt P40818)
T5 sequence (whole entry): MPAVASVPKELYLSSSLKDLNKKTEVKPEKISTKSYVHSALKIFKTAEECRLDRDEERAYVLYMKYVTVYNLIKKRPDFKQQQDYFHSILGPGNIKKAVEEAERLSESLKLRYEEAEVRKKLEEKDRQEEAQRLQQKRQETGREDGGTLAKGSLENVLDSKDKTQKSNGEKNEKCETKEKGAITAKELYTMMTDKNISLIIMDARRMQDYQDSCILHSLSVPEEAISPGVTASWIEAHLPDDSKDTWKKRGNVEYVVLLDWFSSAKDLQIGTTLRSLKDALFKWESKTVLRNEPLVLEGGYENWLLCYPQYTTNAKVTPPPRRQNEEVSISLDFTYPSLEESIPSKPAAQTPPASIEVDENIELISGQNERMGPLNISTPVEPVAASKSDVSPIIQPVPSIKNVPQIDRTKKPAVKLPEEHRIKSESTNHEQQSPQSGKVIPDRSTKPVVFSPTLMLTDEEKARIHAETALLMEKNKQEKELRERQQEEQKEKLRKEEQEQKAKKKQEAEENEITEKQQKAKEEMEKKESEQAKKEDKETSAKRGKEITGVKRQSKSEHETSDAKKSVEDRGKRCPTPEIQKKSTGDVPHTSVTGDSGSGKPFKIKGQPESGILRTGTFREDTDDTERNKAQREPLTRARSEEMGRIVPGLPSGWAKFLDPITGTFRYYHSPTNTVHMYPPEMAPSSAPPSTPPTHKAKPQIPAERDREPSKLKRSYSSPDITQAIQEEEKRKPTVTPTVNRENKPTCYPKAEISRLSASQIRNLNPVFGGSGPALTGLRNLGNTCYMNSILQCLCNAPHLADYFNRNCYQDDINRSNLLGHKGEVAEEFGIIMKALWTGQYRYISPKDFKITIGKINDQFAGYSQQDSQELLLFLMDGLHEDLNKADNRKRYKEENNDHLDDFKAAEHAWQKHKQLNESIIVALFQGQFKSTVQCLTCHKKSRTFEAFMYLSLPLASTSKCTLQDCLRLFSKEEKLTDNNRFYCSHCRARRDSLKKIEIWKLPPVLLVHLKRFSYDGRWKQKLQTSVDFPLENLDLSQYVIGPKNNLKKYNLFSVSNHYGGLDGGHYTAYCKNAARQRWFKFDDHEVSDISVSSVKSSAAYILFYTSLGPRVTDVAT
Procedure, shortened: as §1

[9] = molecular target: USP9X (UniProt Q93008)
Procedure, shortened: as §1

[10] = molecular target: UniProt O00487
Procedure, shortened: as §1

Measured: log2 ratio of Biotin-Ahx-Ub-VS probe labelling

USP9X, sequence (Q93008 whole entry): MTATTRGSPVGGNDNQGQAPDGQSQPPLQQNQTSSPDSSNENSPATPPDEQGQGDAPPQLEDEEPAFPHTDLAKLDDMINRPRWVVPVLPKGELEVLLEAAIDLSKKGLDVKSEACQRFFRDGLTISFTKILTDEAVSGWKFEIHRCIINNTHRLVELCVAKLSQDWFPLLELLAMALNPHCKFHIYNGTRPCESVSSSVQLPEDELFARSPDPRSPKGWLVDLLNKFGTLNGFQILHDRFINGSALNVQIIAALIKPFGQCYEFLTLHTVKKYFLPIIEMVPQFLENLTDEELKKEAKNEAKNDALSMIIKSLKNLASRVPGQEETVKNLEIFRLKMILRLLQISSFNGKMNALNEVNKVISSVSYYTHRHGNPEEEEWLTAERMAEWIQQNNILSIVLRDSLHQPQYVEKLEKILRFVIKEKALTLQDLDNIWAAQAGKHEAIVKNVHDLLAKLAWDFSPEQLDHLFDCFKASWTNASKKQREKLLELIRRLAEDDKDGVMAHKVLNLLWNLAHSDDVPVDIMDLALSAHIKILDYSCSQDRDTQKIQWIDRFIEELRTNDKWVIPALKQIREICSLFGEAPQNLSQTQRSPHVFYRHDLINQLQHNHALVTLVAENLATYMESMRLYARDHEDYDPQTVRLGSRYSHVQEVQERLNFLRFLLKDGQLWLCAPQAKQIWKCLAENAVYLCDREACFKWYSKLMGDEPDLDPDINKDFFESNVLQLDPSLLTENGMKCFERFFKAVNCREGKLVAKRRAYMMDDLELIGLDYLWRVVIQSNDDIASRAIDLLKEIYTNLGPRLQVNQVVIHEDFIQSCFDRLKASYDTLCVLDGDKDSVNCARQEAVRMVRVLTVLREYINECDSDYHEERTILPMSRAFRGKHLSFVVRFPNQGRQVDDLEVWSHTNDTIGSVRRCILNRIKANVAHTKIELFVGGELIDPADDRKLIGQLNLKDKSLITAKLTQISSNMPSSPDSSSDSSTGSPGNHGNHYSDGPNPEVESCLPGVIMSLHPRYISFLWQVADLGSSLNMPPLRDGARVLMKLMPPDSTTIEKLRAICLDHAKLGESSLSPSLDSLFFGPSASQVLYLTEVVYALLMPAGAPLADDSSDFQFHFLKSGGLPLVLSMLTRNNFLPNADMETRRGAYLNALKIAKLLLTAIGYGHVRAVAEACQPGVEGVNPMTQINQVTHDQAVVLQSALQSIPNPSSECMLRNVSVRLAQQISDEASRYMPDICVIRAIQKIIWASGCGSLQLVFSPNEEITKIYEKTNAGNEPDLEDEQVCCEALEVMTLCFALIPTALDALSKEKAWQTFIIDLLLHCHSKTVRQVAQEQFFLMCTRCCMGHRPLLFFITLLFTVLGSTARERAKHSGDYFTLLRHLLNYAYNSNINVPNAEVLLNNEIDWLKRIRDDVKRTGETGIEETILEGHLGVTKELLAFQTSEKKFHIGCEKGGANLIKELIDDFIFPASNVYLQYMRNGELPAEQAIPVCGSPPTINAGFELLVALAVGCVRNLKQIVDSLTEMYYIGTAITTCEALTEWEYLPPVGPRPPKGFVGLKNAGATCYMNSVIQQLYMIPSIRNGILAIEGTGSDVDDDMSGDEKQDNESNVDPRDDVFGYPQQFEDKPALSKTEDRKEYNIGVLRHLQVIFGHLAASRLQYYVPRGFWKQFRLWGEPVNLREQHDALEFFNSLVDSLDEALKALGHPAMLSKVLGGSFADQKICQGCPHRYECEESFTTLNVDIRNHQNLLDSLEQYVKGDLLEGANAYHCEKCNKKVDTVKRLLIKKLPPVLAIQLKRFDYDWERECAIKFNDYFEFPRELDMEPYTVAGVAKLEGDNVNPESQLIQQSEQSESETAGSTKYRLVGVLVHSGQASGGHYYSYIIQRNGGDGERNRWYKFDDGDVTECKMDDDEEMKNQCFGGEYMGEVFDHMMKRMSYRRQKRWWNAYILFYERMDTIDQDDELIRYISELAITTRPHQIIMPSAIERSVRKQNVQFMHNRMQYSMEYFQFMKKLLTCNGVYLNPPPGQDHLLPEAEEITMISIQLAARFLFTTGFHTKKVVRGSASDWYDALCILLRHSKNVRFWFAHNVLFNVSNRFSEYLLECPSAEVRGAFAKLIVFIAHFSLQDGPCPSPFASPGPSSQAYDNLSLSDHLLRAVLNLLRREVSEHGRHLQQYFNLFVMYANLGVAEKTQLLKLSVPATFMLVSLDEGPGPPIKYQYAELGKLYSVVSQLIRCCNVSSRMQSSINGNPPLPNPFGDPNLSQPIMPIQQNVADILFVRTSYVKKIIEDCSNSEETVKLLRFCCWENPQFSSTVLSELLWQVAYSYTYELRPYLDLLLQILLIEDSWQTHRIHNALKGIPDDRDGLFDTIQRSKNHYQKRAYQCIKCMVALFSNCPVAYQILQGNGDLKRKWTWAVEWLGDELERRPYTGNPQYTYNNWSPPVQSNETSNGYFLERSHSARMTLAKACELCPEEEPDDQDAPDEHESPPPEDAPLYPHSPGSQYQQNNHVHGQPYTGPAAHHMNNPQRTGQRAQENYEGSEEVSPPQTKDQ
UniProt O00487, sequence (O00487 whole entry): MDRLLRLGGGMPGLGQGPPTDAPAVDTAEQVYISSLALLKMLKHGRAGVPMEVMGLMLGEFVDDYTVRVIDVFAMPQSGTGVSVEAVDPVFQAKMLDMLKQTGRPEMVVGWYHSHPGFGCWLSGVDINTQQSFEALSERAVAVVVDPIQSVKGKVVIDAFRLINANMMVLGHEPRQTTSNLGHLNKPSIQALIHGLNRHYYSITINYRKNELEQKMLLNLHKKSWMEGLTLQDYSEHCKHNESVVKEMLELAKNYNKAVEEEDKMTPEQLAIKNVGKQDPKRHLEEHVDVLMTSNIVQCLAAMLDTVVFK
USP7, sequence (Q93009 whole entry, looked up): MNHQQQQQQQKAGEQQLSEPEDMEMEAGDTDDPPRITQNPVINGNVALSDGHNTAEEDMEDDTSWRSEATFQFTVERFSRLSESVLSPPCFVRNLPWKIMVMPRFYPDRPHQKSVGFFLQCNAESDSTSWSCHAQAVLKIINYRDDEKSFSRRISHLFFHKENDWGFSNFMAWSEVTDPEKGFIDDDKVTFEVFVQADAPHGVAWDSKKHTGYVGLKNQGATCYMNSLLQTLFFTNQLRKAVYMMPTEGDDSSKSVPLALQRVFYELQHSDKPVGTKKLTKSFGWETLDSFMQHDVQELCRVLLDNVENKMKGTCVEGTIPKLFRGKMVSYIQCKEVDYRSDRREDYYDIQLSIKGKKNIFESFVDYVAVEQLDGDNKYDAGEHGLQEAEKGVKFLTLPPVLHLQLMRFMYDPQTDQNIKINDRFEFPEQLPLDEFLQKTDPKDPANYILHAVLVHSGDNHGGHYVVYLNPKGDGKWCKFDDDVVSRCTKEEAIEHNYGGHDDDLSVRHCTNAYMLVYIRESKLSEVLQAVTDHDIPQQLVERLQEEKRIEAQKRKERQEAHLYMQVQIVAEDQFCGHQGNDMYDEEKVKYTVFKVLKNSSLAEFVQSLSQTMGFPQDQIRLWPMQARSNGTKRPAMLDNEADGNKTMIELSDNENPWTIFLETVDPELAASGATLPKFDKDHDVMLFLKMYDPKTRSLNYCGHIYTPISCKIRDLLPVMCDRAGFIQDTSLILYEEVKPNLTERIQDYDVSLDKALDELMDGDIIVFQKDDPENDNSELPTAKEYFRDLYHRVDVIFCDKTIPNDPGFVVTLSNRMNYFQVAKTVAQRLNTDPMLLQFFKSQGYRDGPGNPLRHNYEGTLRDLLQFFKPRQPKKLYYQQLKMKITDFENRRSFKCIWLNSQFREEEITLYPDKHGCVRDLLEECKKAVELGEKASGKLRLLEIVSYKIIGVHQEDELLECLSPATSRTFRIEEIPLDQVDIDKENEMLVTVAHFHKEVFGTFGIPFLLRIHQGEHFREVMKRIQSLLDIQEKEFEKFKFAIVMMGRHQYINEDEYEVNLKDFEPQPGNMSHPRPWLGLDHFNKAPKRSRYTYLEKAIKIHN
USP46, sequence (P62068 whole entry): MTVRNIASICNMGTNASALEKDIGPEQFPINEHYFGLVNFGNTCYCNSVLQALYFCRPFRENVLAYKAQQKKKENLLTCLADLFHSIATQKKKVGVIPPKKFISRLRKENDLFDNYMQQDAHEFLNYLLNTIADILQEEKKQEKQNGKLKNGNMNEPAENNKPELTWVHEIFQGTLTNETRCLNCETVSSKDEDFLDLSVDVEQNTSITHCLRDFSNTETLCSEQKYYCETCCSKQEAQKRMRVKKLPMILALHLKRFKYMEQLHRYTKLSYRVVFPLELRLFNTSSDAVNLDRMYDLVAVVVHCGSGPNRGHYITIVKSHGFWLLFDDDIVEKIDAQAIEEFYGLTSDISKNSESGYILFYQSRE

Cc1cc(CC(C)NC(=O)CCl)n[nH]1 (stereo not given)
inactive: [1] -0.515 | [2] -0.086 | [3] 0.219 | [4] -0.0294 | [5] -0.0909 | [6] -0.195 | [7] -0.0248 | [8] -0.57 | [9] -0.345 | [10] -0.0204

From the supplement of paper PMC11732987, “Enantioselective OTUD7B fragment discovery through chemoproteomics screening and high-throughput optimisation” (Communications Chemistry, 2025)
